Test results reported in paper PMC5540273 (PLoS ONE, 2017).

tested on: BLK; conditions: concentration: 1 μM,replicates: in singlicate; n = 1
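Note: KINOMEscan kinase panel screen.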

SMILES | %Inh [%]
OCCn1cc(-c2cnc3nnn(Cc4ccc5ncccc5c4)c3n2)cn1 | 4
CCN1CCN(CCCC(=O)Nc2n[nH]c3nc(-c4ccc(O)cc4)c(Br)cc23)CC1 [SB-731579] | 0
C[C@@H]1CNc2c(sc3ccc4nc(-c5ccncc5)ccc4c23)C(=O)N1 | 0
COc1cccc(CNC(=O)NC2CCN(c3ccnc(Nc4cc(OC)c(OC)c(OC)c4)n3)C2)c1 (stereo not shown) [GSK1379765] | 9
CCn1c(-c2nonc2N)nc2cncc(CNC3CCNCC3)c21.Cl [SB-747651] | 8
O=C(NCC1CC1)c1ccc(-c2cc(C(=O)NC3CC3)ccc2F)cc1 [GW810445] | 30
COc1cccc(OC)c1C(=O)Nc1cccc(-c2nn3ccccc3c2-c2ccnc(Nc3cccc(F)c3)n2)c1 [GSK361065] | 41
Cn1cc(-c2cccc3c(N)c(C(N)=O)nnc23)cn1 | 6
CC(C)S(=O)(=O)N1CCN(Cc2ccc3c(c2)nc(NC(=O)c2ccsc2)n3C[C@H](O)c2ccccc2)CC1 [GW635815] | 65
Cc1ccc(CC(=O)N2CCc3cc(-c4cn(C)c5ncnc(N)c45)ccc32)cc1 [GSK2634758] | 31
CCn1c(-c2nonc2N)nc2cncc(Br)c21 [SB-738004] | 0
O=C(Nc1ccccc1)c1cccc(Oc2ccc3nccn3n2)c1 | 9
COC(=O)Nc1nc2cc(Oc3ccc(NC(=O)Nc4cc(C(F)(F)F)ccc4Cl)cc3)ccc2[nH]1.Cl [GW697465] | 63
O=C1NCCc2[nH]c(-c3ccncc3)cc21 | 15
CNC(=O)c1ccccc1Nc1nc(Nc2cccc(CS(C)(=O)=O)c2)ncc1C.O=CO [GSK1520489] | 99.6
O=C(Nc1cccc(Oc2ccc3nccn3n2)c1)Nc1cccc(C(F)(F)F)c1 | 9
COc1ccc(Nc2nccc(N3CCC(NC(=O)c4cccc(C#N)c4)C3)n2)cc1 (stereo not shown) [GSK1379730] | 38
COc1cc2nccc(Nc3ccc(Oc4ccccc4)cc3)c2cc1OC.Cl [GI261656] | 99.2
C[C@@H](Oc1cc(-n2cnc3ccc(-c4ccncc4)cc32)sc1C(N)=O)c1ccccc1Cl [GSK483724] | 31

SMILES | %Inh [%]
CC(=O)Nc1ccc(-c2cc3ncnc(SCC(=O)O)c3s2)cc1 | 0
NC(=O)c1ccc(-c2cc3ncnc(SCC(=O)O)c3s2)cc1 | 0
COc1cc(Nc2nccc(N3CCC(NC(=O)c4cccc(C#N)c4)C3)n2)cc(OC)c1OC (stereo not shown) [GSK1379751] | 0
Cn1ccc2ncnc(Oc3ccc(NC(=O)Nc4cc(C(C)(C)C)on4)c(Cl)c3)c21 | 87
Cn1ccc2ncnc(Oc3ccc(NC(=O)Nc4cccc(C(F)(F)F)c4)c(F)c3)c21 | 22
CC(=O)Nc1nc2cnc(Nc3cc(NC(=O)c4cccc(CC(C)(C)C#N)c4)ccc3C)nc2s1 | 32
c1ccc(Oc2ccc(Nc3ccnc4ccc(-c5ccccn5)cc34)cc2)cc1 [GW407034] | 90.2
COC(=O)c1cccc(NC(=O)NC2CCN(c3ccnc(Nc4cc(OC)c(OC)c(OC)c4)n3)C2)c1 (stereo not shown) [GSK1379767] | 0
Cc1cccc(-c2nc(Nc3ccncc3)c3sccc3n2)n1 [GW869641] | 15
CC(=O)c1c(-c2ccncc2)[nH]c(-c2ccncc2)c1C [GW493036] | 38
Cc1nnc(-c2ccc3occ(-c4ccc(S(C)=O)cc4)c3n2)o1 (stereo not shown) | 0
Cc1ccc2c(-c3ccnc(Nc4ccc(C(F)(F)F)cc4)n3)cnn2n1 [GW819776] | 0
Cn1ccc2ncnc(Oc3ccc(NC(=O)Nc4cncc(C(F)(F)F)c4)c(Cl)c3)c21 | 9
Cl.Nc1n[nH]c2cc(-c3ccccn3)ccc12 [GSK2189892] | 22
C[C@@H](Oc1cc(-n2cnc3cc(-c4cnn(C)c4)ccc32)sc1C(N)=O)c1ccccc1Cl [GSK580432] | 89
CN1CCN(CCCNc2nccc(-c3c(-c4ccc(F)cc4)nn4cc(C(N)=O)ccc34)n2)CC1 [GW622475] | 56
O=C(Nc1n[nH]c2cc(-c3ccco3)ccc12)C1CC1 [SB-737447] | 0
NC(=O)Nc1sc(-c2ccc(F)cc2)cc1C(N)=O [GW789449] | 46
